Measurements: PubChem BioAssay (NCATS)
Several values for one entry are separate records, joined by “and”; a condition that tells them apart may be missing. Equal entries are not always repeated. Inconclusive results are not listed. Activity calls are given as the source filed them. Unless noted, calls follow the shape of the full dose curve.

Columns and labels:
[1] = target: Androgen receptor (Homo sapiens) (UniProt P10275); assay: qHTS assay for small molecule agonists of androgen receptor signaling (AID 588515; active = well fitted curve in the direction sought with a large enough effect in the signal ratio, with a control signal flat; the % refers to the signal ratio; also: % is scaled to controls: 0 for no effect and ±100 for the full control effect); settings: AR-UAS-bla HEK293, beta-lactamase ratio, agonist 16 h; stronger effect = higher value
In short: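 Stimulation of an AR-responsive β-lactamase reporter in GripTite HEK293 cells was measured after 16 h compound exposure at 37 °C, via CCF4 fluorescence after 2 h RT. EC50 from Hill fits, normalized to R1881 at 30 nM.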

[2] = target: Glucocorticoid receptor (Homo sapiens) (UniProt P04150); assay: qHTS assay for small molecule agonists of glucocorticoid receptor signaling (AID 588532; active = well fitted curve in the direction sought with a large enough effect in the signal ratio, with a control signal flat; the % refers to the signal ratio;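 also: 100% = dexamethasone at 0.1 µM and 0% = DMSO only wells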); settings: HeLa MMTV-bla, beta-lactamase ratio, agonist, 18 h; stronger effect = higher value; percent of dexamethasone control, DMSO zero
In short: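 Titration series, up to 92 uM, applied to GRE-bla HeLa cells for 18 h at 37 C. Detection by CCF4 FRET substrate after 2 h at RT.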

[3] = target: Glucocorticoid receptor (Homo sapiens) (UniProt P04150); assay: qHTS assay for small molecule antagonists of glucocorticoid receptor signaling (AID 588533; active = well fitted inhibition curve with a large enough effect in the signal ratio, with a control signal flat, not every such curve was filed as active; the % refers to the signal ratio;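 also: cells stimulated with 2 nM dexamethasone as agonist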; also: potency is read from the fitted curve at half-maximal effect); settings: HeLa MMTV-bla, GRE beta-lactamase ratio, antagonist mode, 18 h; series mostly up to 76.8 µM
In short: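 Antagonist-mode qHTS: compound titrations added to GRE-bla HeLa cells, then dexamethasone 2 nM final; 18 h, 37 C. CCF4 FRET fluorescence normalized to dexamethasone and DMSO; IC50 from Hill fit.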

[4] = target: Peroxisome proliferator-activated receptor gamma (Homo sapiens) (UniProt P37231); assay: qHTS assay for small molecule agonists of peroxisome proliferator-activated receptor gamma signaling (AID 588536; active = well fitted curve in the direction sought with a large enough effect in the signal ratio, with a control signal flat, not every such curve was filed as active; the % refers to the signal ratio;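 also: 0% = DMSO basal wells and 100% = rosiglitazone at 2 µM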); settings: HEK293 PPARg-UAS-bla, beta-lactamase ratio, 16 h, percent of rosiglitazone response, DMSO as zero; series mostly up to 76.7 µM
In short: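 Cells were plated and held 6–6.5 h at 37 C, then compounds were added as a titration series. After a further 16 h, CCF4 dye was loaded for 2 h at room temperature and emission at 460/530 nm recorded.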

[5] = target: Bile acid receptor (Homo sapiens) (UniProt Q96RI1); assay: qHTS assay for small molecule antagonists of farnesoid X receptor signaling (AID 588526); settings: HEK293T FXR-UAS-bla, beta-lactamase ratio, antagonist mode; series mostly up to 76.7 µM; also: potency is read from the fitted curve at half-maximal effect
In short: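 Concentration-response titrations were fitted to the Hill equation for half-maximal inhibition and maximal response, with data normalised to 50 uM chenodeoxycholic acid and DMSO control wells. Cells: FXR-UAS-bla HEK293T, dialyzed FBS.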

[6] = target: Bile acid receptor (Homo sapiens) (UniProt Q96RI1); assay: qHTS assay for small molecule agonists of farnesoid X receptor signaling (AID 588527); settings: HEK293T FXR-UAS-bla, beta-lactamase ratio, 16 h; stronger effect = higher value;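 also: 0% = vehicle basal and 100% = reference agonist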
In short: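 FXR-UAS-bla HEK293T cells (10% dialyzed FBS) preincubated 5-7 h at 37 C, then compounds at up to 92 uM for 16 h at 37 C. CCF4 beta-lactamase read-out after 2 h RT. Normalized to chenodeoxycholic acid (100 uM) and DMSO; Hill fit gave EC50 and efficacy.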

[7] = target: Peroxisome proliferator-activated receptor delta (Homo sapiens) (UniProt Q03181); assay: qHTS assay for small molecule agonists of peroxisome proliferator-activated receptor delta signaling (AID 588534); settings: HEK293T PPARdelta-UAS-bla, beta-lactamase ratio, 18 h; series mostly up to 76.7 µM;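 also: 0% = DMSO basal wells and 100% = positive control agonist at 10 µM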
In short: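 Agonist-mode beta-lactamase reporter readout (CCF4 dye, 2 h at RT) after 18 h at 37 °C exposure to a titration; Hill-equation fitting gave EC50 and maximal response.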

[8] = qHTS assay for small molecule antagonists of peroxisome proliferator-activated receptor delta signaling (AID 588535; active = well fitted inhibition curve with a large enough effect in the signal ratio, with a control signal flat, not every such curve was filed as active; the % refers to the signal ratio;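 as to max response: cells co-treated with a PPAR-delta agonist as stimulator during compound exposure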); settings: HEK293T PPARd-UAS-bla, beta-lactamase FRET ratio, 18 h; 460 nm channel
In short: (§1)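 Inhibition of PPAR-delta response element-driven beta-lactamase expression is measured in HEK293T cells exposed to a compound titration series for 18 hrs at 37 C. Half-maximal inhibition comes from Hill equation fitting.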

[9] = target: Peroxisome proliferator-activated receptor delta (Homo sapiens) (UniProt Q03181); assay: as above; settings: HEK293T PPARd-UAS-bla, beta-lactamase FRET ratio, 18 h; series mostly up to 76.7 µM
In short: as §1

[10] = target: Androgen receptor (Homo sapiens) (UniProt P10275); assay: qHTS assay for small molecule antagonists of androgen receptor signaling (AID 588516; active = well fitted curve in the direction sought with a large enough effect in the signal ratio, with a control signal flat, not every such curve was filed as active; the % refers to the signal ratio; also: % is scaled to controls: 0 for no effect and ±100 for the full control effect); settings: AR-UAS-bla HEK293, beta-lactamase ratio, antagonist mode, 16 h; series mostly up to 76.8 µM
In short: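 Cells were plated and incubated 5 h, compounds added in titration, then R1881 (10 nM final) as agonist. After 16 h at 37 C, CCF4 substrate was loaded for 2 h at room temperature and fluorescence measured.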

Chain of Androgen receptor (Homo sapiens) (P10275 whole entry, looked up): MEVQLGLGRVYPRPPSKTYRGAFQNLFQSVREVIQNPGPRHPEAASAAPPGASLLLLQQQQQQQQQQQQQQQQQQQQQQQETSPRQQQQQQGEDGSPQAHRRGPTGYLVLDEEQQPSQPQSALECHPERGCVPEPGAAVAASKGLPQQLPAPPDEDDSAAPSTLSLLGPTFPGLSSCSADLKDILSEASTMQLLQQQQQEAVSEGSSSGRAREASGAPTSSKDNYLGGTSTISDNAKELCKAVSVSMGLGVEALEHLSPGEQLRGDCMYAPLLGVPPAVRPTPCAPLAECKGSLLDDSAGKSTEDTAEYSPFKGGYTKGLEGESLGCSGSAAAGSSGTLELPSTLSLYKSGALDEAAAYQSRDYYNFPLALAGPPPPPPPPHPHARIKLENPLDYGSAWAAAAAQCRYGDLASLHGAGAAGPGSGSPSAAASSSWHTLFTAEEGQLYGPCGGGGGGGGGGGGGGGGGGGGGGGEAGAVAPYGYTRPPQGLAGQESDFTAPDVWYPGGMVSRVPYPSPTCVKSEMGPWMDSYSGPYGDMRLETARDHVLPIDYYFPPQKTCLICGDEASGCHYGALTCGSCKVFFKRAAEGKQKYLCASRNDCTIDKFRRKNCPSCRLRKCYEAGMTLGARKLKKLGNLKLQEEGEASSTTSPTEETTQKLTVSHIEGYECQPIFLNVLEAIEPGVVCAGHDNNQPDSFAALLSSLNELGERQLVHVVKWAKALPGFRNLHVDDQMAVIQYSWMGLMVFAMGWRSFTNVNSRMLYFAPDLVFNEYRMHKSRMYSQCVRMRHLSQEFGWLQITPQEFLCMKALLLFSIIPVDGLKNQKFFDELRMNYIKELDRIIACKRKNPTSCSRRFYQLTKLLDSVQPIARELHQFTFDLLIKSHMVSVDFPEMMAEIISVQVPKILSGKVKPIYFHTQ
Chain of Bile acid receptor (Homo sapiens) (Q96RI1 whole entry, looked up): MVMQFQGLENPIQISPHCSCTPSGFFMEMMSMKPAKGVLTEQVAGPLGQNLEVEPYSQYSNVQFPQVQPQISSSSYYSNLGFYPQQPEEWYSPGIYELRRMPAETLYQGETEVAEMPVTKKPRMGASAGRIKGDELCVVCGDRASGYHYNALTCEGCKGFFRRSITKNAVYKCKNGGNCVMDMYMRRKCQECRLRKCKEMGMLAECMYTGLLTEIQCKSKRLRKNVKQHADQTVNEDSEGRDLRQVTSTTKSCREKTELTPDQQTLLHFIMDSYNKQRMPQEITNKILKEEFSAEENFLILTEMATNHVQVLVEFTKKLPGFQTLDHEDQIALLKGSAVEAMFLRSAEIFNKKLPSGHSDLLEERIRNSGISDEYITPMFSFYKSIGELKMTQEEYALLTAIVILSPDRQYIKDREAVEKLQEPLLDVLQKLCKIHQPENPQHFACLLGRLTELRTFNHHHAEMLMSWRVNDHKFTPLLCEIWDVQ
Chain of Peroxisome proliferator-activated receptor delta (Homo sapiens) (Q03181 whole entry, looked up): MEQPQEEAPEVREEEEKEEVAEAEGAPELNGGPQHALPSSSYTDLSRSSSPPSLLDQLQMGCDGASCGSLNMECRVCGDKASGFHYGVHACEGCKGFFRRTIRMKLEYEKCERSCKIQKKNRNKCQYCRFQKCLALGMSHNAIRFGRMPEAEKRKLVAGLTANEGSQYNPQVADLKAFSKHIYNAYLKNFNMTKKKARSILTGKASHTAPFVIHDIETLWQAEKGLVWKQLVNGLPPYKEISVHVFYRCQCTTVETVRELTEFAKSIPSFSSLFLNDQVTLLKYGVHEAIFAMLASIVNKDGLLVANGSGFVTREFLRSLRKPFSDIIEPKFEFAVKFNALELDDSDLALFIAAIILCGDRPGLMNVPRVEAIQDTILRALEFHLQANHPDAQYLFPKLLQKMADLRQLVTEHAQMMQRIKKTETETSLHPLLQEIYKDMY
Chain of Glucocorticoid receptor (Homo sapiens) (P04150 whole entry, looked up): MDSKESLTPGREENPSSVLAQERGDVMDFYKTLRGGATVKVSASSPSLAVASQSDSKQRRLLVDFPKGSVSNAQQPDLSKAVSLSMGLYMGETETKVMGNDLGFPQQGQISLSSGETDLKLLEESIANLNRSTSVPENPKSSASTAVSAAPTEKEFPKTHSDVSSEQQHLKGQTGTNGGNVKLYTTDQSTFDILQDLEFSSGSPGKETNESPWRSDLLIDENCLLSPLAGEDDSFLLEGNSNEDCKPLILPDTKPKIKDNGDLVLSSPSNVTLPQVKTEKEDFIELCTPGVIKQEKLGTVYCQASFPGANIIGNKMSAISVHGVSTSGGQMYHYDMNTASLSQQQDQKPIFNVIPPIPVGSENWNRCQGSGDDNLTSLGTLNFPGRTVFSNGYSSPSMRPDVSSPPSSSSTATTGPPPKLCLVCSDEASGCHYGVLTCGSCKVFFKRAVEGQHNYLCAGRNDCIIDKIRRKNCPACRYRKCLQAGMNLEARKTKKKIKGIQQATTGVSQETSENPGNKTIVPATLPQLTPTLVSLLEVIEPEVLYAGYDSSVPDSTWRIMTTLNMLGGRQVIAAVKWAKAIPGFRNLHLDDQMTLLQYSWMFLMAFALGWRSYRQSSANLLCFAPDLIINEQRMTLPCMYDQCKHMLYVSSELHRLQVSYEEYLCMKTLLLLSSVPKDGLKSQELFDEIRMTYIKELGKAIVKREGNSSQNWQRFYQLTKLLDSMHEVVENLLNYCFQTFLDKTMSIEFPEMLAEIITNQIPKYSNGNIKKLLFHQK
Chain of Peroxisome proliferator-activated receptor gamma (Homo sapiens) (P37231 whole entry, looked up): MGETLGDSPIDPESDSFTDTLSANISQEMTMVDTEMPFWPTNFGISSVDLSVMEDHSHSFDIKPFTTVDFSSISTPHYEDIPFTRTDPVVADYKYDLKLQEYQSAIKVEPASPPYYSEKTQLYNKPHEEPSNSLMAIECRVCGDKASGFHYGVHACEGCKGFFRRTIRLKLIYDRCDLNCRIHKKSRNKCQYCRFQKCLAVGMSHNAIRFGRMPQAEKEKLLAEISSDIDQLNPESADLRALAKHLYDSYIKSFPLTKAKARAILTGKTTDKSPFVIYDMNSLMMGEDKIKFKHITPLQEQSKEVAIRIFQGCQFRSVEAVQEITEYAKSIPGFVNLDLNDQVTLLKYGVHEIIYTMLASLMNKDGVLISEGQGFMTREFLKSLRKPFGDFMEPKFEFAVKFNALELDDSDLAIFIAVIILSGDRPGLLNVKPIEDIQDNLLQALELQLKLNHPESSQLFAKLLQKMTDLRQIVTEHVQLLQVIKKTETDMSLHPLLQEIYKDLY

For `COc1cc(OC)c(OC)cc1C=O`, the activation [1] was -8.64% (inactive), the activation [2] was 3.74% (inactive) and the Potency [3] was “inactive”. The outcome [4] was “inactive”.

With `COP(=S)(OC)SCN1C(=O)c2ccccc2C1=O` the Potency [5] was “inactive”, the activation [2] was 10.5% (inactive) and the Potency [3] was “inactive”. The outcome [4] was “inactive”.

For `O=C(O)CCCCC(=O)O`, the activation [6] was -1.88% (inactive).

For `Nc1ccccc1C(=O)O`, the Potency [5] was “inactive” and the outcome [4] was “inactive”.

For `O=P1(N(CCCl)CCCl)NCCCO1` (configuration not stated), the Potency [5] was “inactive”, the activation [6] was -1.19% (inactive) and 1.86% (inactive) and the activation [2] was 2.61% (inactive) and 1.05% (inactive). The Potency [3] was “inactive”, the outcome [7] was “inactive” and the max response [8] was 34.9% and 30.3%. The outcome [9] was “inactive” and the outcome [4] was “inactive”.

With `Cc1cc(=O)n(-c2ccccc2)n1C` the activation [6] was 1.08% (inactive).

In the case of `CCC(C)(C)c1ccc(O)cc1`, the Potency [5] is reported as “inactive”, the activation [6] is reported as -0.511% (inactive) and -0.445% (inactive) and the activation [2] is reported as -4.8% (inactive). For the same compound, the Potency [3] was “inactive” and the outcome [4] was “inactive”.

For `Nc1nc(N)nc(NC2CC2)n1`, the Potency [5] was “inactive”, the Potency [3] was “inactive” and the outcome [7] was “inactive”. The max response [8] was 47% and the outcome [9] was “inactive”.

With `CCCc1c(OCCCCc2nn[nH]n2)ccc(C(C)=O)c1O` the activation [6] was 7.75% (inactive).

In the case of `COC(=O)C(c1ccccc1)C1CCCCN1` (configuration not stated), the activation [1] is reported as 0.332% (inactive), the outcome [10] is reported as “inactive” and the Potency [5] is reported as “inactive”. The activation [6] was -2.4% (inactive), the activation [2] was 2.14% (inactive) and the Potency [3] was “inactive”. For the same compound, the outcome [4] was “inactive”.

In the case of `O=c1c(-c2ccc(O)cc2)coc2cc(O)cc(O)c12`, the activation [6] is reported as -3.37% (inactive).

For `O=C(O)CCCc1ccc(N(CCCl)CCCl)cc1`, the Potency [5] was “inactive”, the activation [6] was -2.97% (inactive) and 0.833% (inactive) and the outcome [7] was “inactive”. The max response [8] was 26.1%, the outcome [9] was “inactive” and the outcome [4] was “inactive”.

In the case of `CC(=O)O[C@H]1C(=O)[C@@]2(C)[C@H]([C@H](OC(=O)c3ccccc3)[C@]3(O)C[C@H](OC(=O)[C@H](O)[C@@H](NC(=O)c4ccccc4)c4ccccc4)C(C)=C1C3(C)C)[C@]1(OC(C)=O)CO[C@@H]1C[C@@H]2O`, the activation [6] is reported as 3.09% (inactive).

With `O=C(O)c1cc(-c2ccccc2)nc2ccccc12` the activation [6] was -1.96% (inactive).

In the case of `COc1c2occc2cc2ccc(=O)oc12`, the activation [6] is reported as 0.341% (inactive) and 4.08% (inactive).

In the case of `C[C@]1(O)CC[C@H]2[C@@H]3CCC4=CC(=O)CC[C@]4(C)[C@@]3(F)[C@@H](O)C[C@@]21C`, the Potency [5] is reported as “inactive”, the activation [6] is reported as -0.176% (inactive) and the activation [2] is reported as 0.36% (inactive). For the same compound, the Potency [3] was 10 µM (active), the max response [8] was -0.651% and the outcome [9] was “inactive”. The outcome [4] was “inactive”.

With `CC(=O)O[C@]1(C(C)=O)CC[C@H]2[C@@H]3C[C@H](C)C4=CC(=O)CC[C@]4(C)[C@H]3CC[C@@]21C` the activation [6] was 0.881% (inactive).

In the case of `Cn1c(=O)c2[nH]cnc2n(C)c1=O`, the activation [6] is reported as 0.492% (inactive).

With `COc1cc(C=O)ccc1O` the activation [6] was -1.98% (inactive) and -0.968% (inactive).

With `CC(C)c1cccc(C(C)C)c1O` the activation [1] was -6.9% (inactive), the outcome [10] was “inactive” and the outcome [7] was “inactive”. For the same compound, the max response [8] was -11.4%, the outcome [9] was “inactive” and the outcome [4] was “inactive”.

With `CN1C[C@H](C(=O)N[C@]2(C)O[C@@]3(O)[C@@H]4CCCN4C(=O)[C@H](Cc4ccccc4)N3C2=O)C=C2c3cccc4[nH]cc(c34)C[C@H]21` the Potency [5] was 39.8 µM (active), the activation [6] was 2.53% (inactive) and the activation [2] was -6.8% (inactive).

In the case of `O=C(c1ccccc1)c1ccccc1`, the activation [6] is reported as -1.37% (inactive) and -0.544% (inactive).

For `COc1ccc(C(=O)c2ccccc2)c(O)c1`, the activation [6] was -3.45% (inactive) and -6.15% (inactive).

For `Clc1ccc(C(c2ccc(Cl)cc2)C(Cl)(Cl)Cl)cc1`, the Potency [5] was “inactive”, the activation [6] was 4.82% (inactive) and the activation [2] was 4.79% (inactive) and 0.666% (inactive). For the same compound, the Potency [3] was “inactive”, the max response [8] was -51.4% and the outcome [9] was “inactive”.

With `CCCCOC(=O)CC(CC(=O)OCCCC)(OC(C)=O)C(=O)OCCCC` the activation [6] was 1.49% (inactive).

For `CC(=O)N1CCN(c2ccc(OC[C@H]3CO[C@](Cn4ccnc4)(c4ccc(Cl)cc4Cl)O3)cc2)CC1`, the Potency [5] was 44.7 µM (active), the activation [6] was -1.01% (inactive) and the outcome [7] was “inactive”.

With `[N-]=[N+]=CC(=O)OC[C@H](N)C(=O)O` the Potency [5] was “inactive”, the outcome [7] was “inactive” and the max response [8] was 46.8%. The outcome [9] was “inactive”.

In the case of `Cc1cc(=O)[nH]c(=S)[nH]1`, the activation [6] is reported as 0.173% (inactive).

In the case of `C[C@]12CCC(=O)C=C1CC[C@@H]1[C@@H]2CC[C@]2(C)C(=O)CC[C@@H]12`, the Potency [5] is reported as “inactive”, the activation [6] is reported as -2.26% (inactive) and the outcome [4] is reported as “inactive”.

In the case of `Cc1c(C)c2c(c(C)c1O)CCC(C)(COc1ccc(CC3SC(=O)NC3=O)cc1)O2` (configuration not stated), the activation [6] is reported as 9.23% (inactive).

With `Cc1noc(NS(=O)(=O)c2ccc(N)cc2)c1C` the activation [6] was 1.48% (inactive).

In the case of `CCOC(=O)CC(SP(=S)(OC)OC)C(=O)OCC` (configuration not stated), the activation [1] is reported as 17.2% (inactive) and 0.217% (inactive) and -5.72% (inactive), the outcome [10] is reported as “inactive” and the activation [2] is reported as -4.46% (inactive) and 3.12% (inactive) and 14.7% (inactive). For the same compound, the Potency [3] was “inactive”, the outcome [7] was “inactive” and the max response [8] was 0.513%. For the same compound, the outcome [9] was “inactive” and the outcome [4] was “inactive”.
